Assay outcomes as filed in PubChem.
PABP polyA inh = PABP-poly(A) binding inhibition | PABP-poly(A) RNA binding, fluorescence polarization | inhibition, % at 35 µM | 290,000 compounds, 1% hits | AID 2014;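 also: calls also rest on retests at 20 µM and on dose response follow-up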
Target sequence (P11940 whole entry, looked up): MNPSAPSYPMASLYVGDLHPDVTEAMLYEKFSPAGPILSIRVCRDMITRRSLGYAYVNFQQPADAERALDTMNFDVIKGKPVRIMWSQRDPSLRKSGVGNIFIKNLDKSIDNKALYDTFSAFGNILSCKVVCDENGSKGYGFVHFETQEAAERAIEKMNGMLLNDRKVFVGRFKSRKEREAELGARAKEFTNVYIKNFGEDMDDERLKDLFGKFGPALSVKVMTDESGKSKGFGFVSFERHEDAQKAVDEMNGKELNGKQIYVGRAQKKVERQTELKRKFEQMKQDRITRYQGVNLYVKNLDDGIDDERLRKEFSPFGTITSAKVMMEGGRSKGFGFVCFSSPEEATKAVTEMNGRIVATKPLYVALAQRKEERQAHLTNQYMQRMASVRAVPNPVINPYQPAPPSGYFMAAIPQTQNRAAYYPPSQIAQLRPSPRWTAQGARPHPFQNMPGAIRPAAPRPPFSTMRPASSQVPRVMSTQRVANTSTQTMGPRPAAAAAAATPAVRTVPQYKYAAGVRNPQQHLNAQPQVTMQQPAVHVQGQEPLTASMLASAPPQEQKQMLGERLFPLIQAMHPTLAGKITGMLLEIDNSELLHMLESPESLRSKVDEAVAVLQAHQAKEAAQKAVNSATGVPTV
PABP1 MLLE inh = blocks PAM2 peptide binding to the PABP1 MLLE domain; P11940; GST-MLLE / FITC-PAM2 fluorescence polarization; inhibition, % at 20 µM; 360,000 compounds, 0.36% hits; in the data active = inhibition above about 35%, passing the limit was not always enough;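 also: plate controls were DMSO wells with GST-MLLE for no effect and wells lacking GST-MLLE protein for full effect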
eIF4H inh = inhibitors of RNA binding by human eIF4H. eIF4H fluorescence polarization binding assay. inhibition, % at 35 µM. 290,000 compounds, 0.94% hits. Q15056;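 also: calls also rest on retests at 20 µM and on dose response follow-up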
eIF4E 4G PPI = blocks eIF4E binding to eIF4G. P63073+Q04637. TR-FRET eIF4E-eIF4GI(517-606) binding, 2 h. inhibition, % at 21.7 µM. 220,000 compounds, 0.37% hits. AID 782;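 active = inhibition above about 30%, limit read from the data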;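 also: 0% = full FRET control wells and 100% = background wells lacking eIF4GI fragment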
PERK inh = inhibitors of human PERK kinase; CHO PERK-DD fusion, SEAP luminescence translation reporter; inhibition, % at 5.6 µM; 220,000 compounds, 0.17% hits; AID 1416;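 active = inhibition above the mean inhibition of all tested compounds plus 3 SD, set separately per screening campaign, cut at about 2.9% in these data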;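 also: PERK kinase domain activated by AP20187 dimerizer at 100 nM; 0% = DMSO with dimerizer and 100% = rapamycin at 8.4 µM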
* = called active by the depositor; ? = inconclusive; nt = no result shown; + = active, no number; [ ] = dose if it differs, or a comment. A selection: hits, their analogues and other compounds. The true share with any hit is near 1.6%. Unless noted, no rule for the calls is given here.

SMILES	PABP polyA inh	PABP1 MLLE inh	eIF4H inh	eIF4E 4G PPI	PERK inh
Cc1nc(S/C(=C/c2ccc(-c3cc(Cl)ccc3C)o2)C(=O)O)n[nH]1	10.9*	-12.3	60.0	-1.4	0.9
C=CCn1c(C)cc(C)c(C#N)c1=O	5.5	6.0	-3.2	-2.4	1.9
CCOc1ccc(S(=O)(=O)N2CCN(c3ccccc3F)CC2)c2cccnc12	5.8	4.4	8.2	6.3	-1.5
O=C(NCc1ccco1)c1ccc(S(=O)(=O)N2CCOCC2)cc1	26.5*	26.7	78.8*	2.2	0.2
CN(C)c1nc(=S)nc(NCc2ccccc2)[nH]1	-7.3	33.1	-2.3	-3.3	0.8
Nc1nc(N=Nc2ccc(O)cc2)cc(=O)[nH]1	nt	51.6*	nt	nt	nt
O=C(CCn1c(=S)oc2ccccc21)Nc1ccc(F)cc1	54.2*	6.7	8.9*	2.5	0.8
Cc1cc(=O)[nH]c(SCCc2ccccc2)n1	1.2	-6.5	-8.0	nt	nt
O=C(NC(=S)Nc1cccc(Cl)c1N1CCOCC1)c1cccs1	-4.8	42.1*	-9.5	1.3	1.3
COc1ccc(C(C(=O)NCCC(C)C)N(CCCO)C(=O)c2snc(C(N)=O)c2N)cc1OC (stereo not drawn)	4.2	-12.5	0.9	nt	nt
Cc1ccc(NC(=O)/C(=C\c2ccc([N+](=O)[O-])cc2)NC(=O)c2ccccc2)cc1	-5.6	-10.2	-9.9	-7.4	0.5
COc1ccccc1/C=C/C(=O)c1c2c(c(C)[nH]c1=O)CCCC2	-6.0	1.4	-4.5	66.5*	-0.5
COc1ccc(N/C=C\C(=O)c2ccc(Br)cc2)cc1OC	3.2	-91.2	71.4*	1.5	-0.2
COc1c(F)c(F)c(C(=O)Nc2ccc(-c3nc4ccccc4[nH]3)cc2)c(F)c1F	20.1	8.4	-2.5	-4.0	0.5
CCOC(=O)c1c(N/N=C/c2cccnc2)n[nH]c1C	14.8	-15.5	-9.8	0.5	-1.1
COC(=O)CSc1nc(Cc2ccccc2)nc2ccccc12	14.7	6.8	5.9	-0.8	-0.2
Cc1ccc(/C=C/C(=O)N2CCc3ccccc32)o1	-2.0	17.7	67.8	23.0	0.8
O=S(=O)(c1ccc2nc(-c3ccco3)c(-c3ccco3)nc2c1)N1CCOCC1	81.7*	23.0	94.9*	22.8	-0.3
COc1cc2c3c(c1)/C(=C1/SC(NC(C)=O)=NC1=O)C(=O)N3C(C)(C)C=C2C	8.5	36.9*	17.8	-6.9	0.4
COc1ccc(Nc2c3c(nc4ccccc24)CCC3)c(OC)c1	2.8	-7.9	6.2	nt	nt
O=C(O)c1cc(O)c2c(c1)[C@@H]([C@H]1c3cc(C(=O)O)cc(O)c3C(=O)c3c(O[C@@H]4O[C@H](CO)[C@@H](O)[C@H](O)[C@H]4O)cccc31)c1cccc(OC3O[C@H](CO)[C@@H](O)[C@H](O)[C@H]3O)c1C2=O (stereo partly drawn)	nt	29.5	nt	nt	nt
COc1cccc(CC2(CO)CCCN(Cc3sc(N4CCCC4)nc3Cl)C2)c1 (stereo not drawn)	23.1*	28.1	55.9*	-4.9	1.7
Cc1ccc(-c2nc3ncccn3c2Nc2ccc3c(c2)OCCO3)o1	-0.5	16.5	-0.9	5.8	-0.8
CC(C)n1nnnc1-c1cc(Cl)cc(Cl)c1	4.4	13.2	-6.5	-3.8	3.5*
Cc1cc(C)n(C(=O)CNC(=O)c2ccccc2Br)n1	-2.0	-1.9	-3.5	nt	nt
SMILES	PABP polyA inh	PABP1 MLLE inh	eIF4H inh	eIF4E 4G PPI	PERK inh
CCC(=O)Nc1c(-c2ccc(C)cc2)c(=O)c2ccccc2n1C	6.8	-0.9	-4.1	nt	nt
Cc1cccnc1NC(=S)NC(=O)c1oc2ccccc2c1C	0.5	40.2*	2.7	nt	nt
O=C(O)CN1C(=O)S/C(=C\c2ccc3c(c2)OCO3)C1=O	nt	9.2	nt	nt	nt
S=C(NCc1ccccn1)Nc1ccc(Br)cc1Cl	-1.6	38.8*	-4.1	-1.3	-0.1
COc1ccccc1OCC(=O)NCc1cccs1	-4.8	13.0	-3.9	4.2	2.9
O=C(CSc1nc2ccccc2o1)c1cc2ccccc2oc1=O	-1.9	38.5*	22.0	0.4	-0.6
COc1ccccc1S(=O)(=O)Cc1ccc(C(=O)NCCCN2CCN(c3ccc(F)cc3)CC2)o1	-7.0	13.3	-12.5	nt	nt
O=C1/C(=C/c2ccco2)CCc2ccccc21	-0.7	0.2	81.3	3.0	-0.3
CCc1cc(=O)oc2cc(C)c(CN3CCCCC3)c(O)c12	78.6*	34.4	69.7*	-3.8	-0.5
COc1ccc(NC(=O)c2cc(C)nc3ccccc23)cc1S(=O)(=O)N1CCOCC1	nt	7.2	nt	nt	nt
CSCC(CO)NS(=O)(=O)c1ccc(C)cc1 (stereo not drawn)	-20.4	-12.8	-9.3	4.3	2.9*
C/C(=N\NC(=S)Nc1cccc(C)c1)c1cc2ccccc2o1	3.6	43.0*	6.7	-0.8	-0.1
Cc1cc(O)cc2c1C(=O)/C(=C/c1ccco1)O2	42.6*	-10.7	60.8*	nt	nt
O=C(Cn1ccnc1)c1ccc(Cl)cc1	-5.6	-11.8	1.3	nt	nt
O=c1[nH]ncc(N/N=C\c2cccs2)c1Cl	70.7*	-3.7	+	3.9	0.8
COc1ccc(C2=CC3=C(Br)C(=O)C(C)(OC(=O)c4ccc(Cl)nc4)C(=O)C3=CO2)cc1 (stereo not drawn)	42.2*	nt	86.4	9.9	nt
CN1C2C=C3C(C#N)=C(N)C(C#N)(C#N)[C@H](c4c(F)cccc4F)[C@H]3C1CC2 (stereo partly drawn)	31.1	22.5	52.6	1.7	-0.4
CCOC(=O)c1c(C)[nH]c(C(=O)OCC(=O)NC2(C#N)CCCCC2)c1C	nt	-9.8	nt	nt	nt
CC(=O)Nc1ccc2c(O)cc(S(=O)(=O)O)cc2c1	nt	7.9	nt	nt	nt
CC1=NN(CCC#N)C(=O)/C1=C/c1ccc(N(C)C)cc1	7.9	-83.7	77.4*	-1.7	-0.4
NC(=O)C1CCN(C(=O)COc2ccc(Nc3ccccc3)cc2)CC1	-12.4	11.3	-0.8	96.4*	1.2
COc1cccc2c3c(c(=O)[nH]c12)CC(C)(C)O3	nt	1.8	nt	nt	nt
COc1ccc(/C=N/c2c(-c3ccco3)nc3ccccn23)cc1OC	?	47.3*	?	4.7	1.7
COc1ccc(OC)c(NC(=O)C2CCN(S(=O)(=O)c3ccc4c(c3)OCCO4)CC2)c1	nt	-3.0	nt	nt	nt
Cc1csc2nc(O)c(C(=O)NCCCN3CCCC3=O)c(=O)n12	nt	3.9	nt	nt	nt
SMILES	PABP polyA inh	PABP1 MLLE inh	eIF4H inh	eIF4E 4G PPI	PERK inh
CC(C)c1ccc(/C=C/C(=O)NC(=S)Nc2ccc(CN3CCOCC3)cc2)cc1	5.9	22.4	-2.5	13.9	0.5
CCCCCCCCCCCCOC(=O)C[N+](C)(C)C	22.1	nt	0.0	-0.1	3.2*
CC(OC(=O)c1ccc(NC(=O)CC#N)cc1)C(=O)Nc1ccc(Oc2ccccc2)cc1 (stereo not drawn)	-0.2	-27.5	54.1*	nt	nt
COc1ccccc1-n1c(=S)[nH]c2c(sc(=S)n2-c2ccccc2)c1=O	1.7	27.1	1.6	-1.1	1.2
COc1ccc(/C=C/C(=O)Nc2ccccc2C(F)(F)F)cc1	-4.4	-12.7	-7.4	20.4	0.8
CNC(=O)c1ccsc1NC(=O)c1sc2ccccc2c1Cl	52.0*	-22.0	54.0*	5.5	-0.2
